Bioassay records as filed in PubChem.
An excerpt weighted towards active compounds, which were near 21% of everything screened.
Shiga inhibitor: blocks Shiga toxin action in Vero cells | Vero cells, Shiga toxin protein synthesis inhibition reporter | inhibition, % at 38.7 µM | hit rate 9.2% among 290,000; in the data active means inhibition mostly above about 28%, no sharp cut-off; inactive means mostly below about 43%; further: 0% is about no effect
Cycloheximide cs: counter-screen hit for Shiga toxin inhibitors, cycloheximide; max response, %; cell reporter, cycloheximide protein synthesis inhibition counterscreen; hit rate 12% among 300,000; in the data active means max response mostly above about 13%, no sharp cut-off; inactive means mostly below about 14%; further: read at 38.3 µM for the half of the compounds with a filed dose; 0% is about no effect
Pf growth 48h: inhibits P. falciparum growth in the first generation, 48 h; P. falciparum luciferase growth in erythrocytes, 48 h; Potency, µM (highest dose often 28.7 µM), for inactives: at the top dose activity change, negative = inhibition, actives largely listed as inhibitors; hit rate 5.9% among 310,000; active means well fitted inhibition curve with a large enough effect; inconclusive means small, poorly fitted or top-dose-only effect, or another doubt; inactive means no such curve, though single readings can be large or run the other way; further: potency means the concentration at half of the fitted maximal effect; on the % scale 0 is the no-effect control and ±100 the full control effect
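Compounds are pin-transferred into medium, infected erythrocytes (2% hematocrit, 0.1% parasitemia final) are added, and plates sit one parasite generation at 37 C in 5% CO2. Detection reagent is then added and luminescence measured.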
SARS PLP yeast: blocks SARS-CoV papain-like protease in a yeast assay. S. cerevisiae expressing SARS-CoV PLpro, growth rescue. hit rate 0.19% among 330,000. Potency, µM (titrated, usually from 32.9 µM), without a hit: at the highest dose activity, positive = growth rescue, usual class: activators; further: potency means the concentration at half of the fitted maximal effect; 0% is about no effect; nearly all actives have a fitted effect of over 55% in size
Pf growth 96h: inhibits malaria parasite growth, 96 h; P. falciparum luciferase reporter growth, 96 h; Potency, µM (doses to about 28.7 µM), inactives show top-dose activity change, negative = inhibition, usual class: inhibitors; hit rate 6.9% among 320,000; AID 504834; active means well fitted inhibition curve with a large enough effect; inconclusive means small, poorly fitted or top-dose-only effect, or another doubt; inactive means no such curve, though single readings can be large or run the other way; further: potency means the concentration at half of the fitted maximal effect; on the % scale 0 is the no-effect control and ±100 the full control effect
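Two parasite generations (96 h, 37 C, 5% CO2) of compound exposure in infected erythrocytes (0.05% parasitemia, 2% hematocrit). Luciferase-reporter P. falciparum; decreased luminescence indicates inhibited growth, aimed at apicoplast-acting delayed death.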
NS1 inh: inhibitors of influenza NS1 protein function; Potency, µM (series often up to 46.1 µM), without a hit: at the top dose activity, positive = more growth; hit rate 0.4% among 270,000; AID 2326; further: potency means the concentration at half of the fitted maximal effect; actives are rising curves; nearly all actives have a fitted effect of over 50% in size
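Compounds were scored for reversing the slow growth caused by influenza A NS1 in S. cerevisiae, measured by optical density at 600 nm. Assay medium contained 2% galactose at pH 6.0; NS1-free yeast of the same strain were the positive control.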
* marks the source's active call; other numbers are inactive results; ? = inconclusive; nt = no result given; [ ] = another dose, or the depositor's remark. Unless noted, the call rests on the fitted dose curve.

SMILES	Shiga inhibitor	Cycloheximide cs	Pf growth 48h	SARS PLP yeast	Pf growth 96h	NS1 inh
CC(C)NCC(O)COC1C2CC3CC(C2)CC1C3 (stereo not given)	-4.5	1.1	8.28µM*	-0.2%	4.0%	2.7%
COc1ccc(CCC(C)NCc2cc(OC)cc(OC)c2)cc1 (stereo not given)	-11.6	8.0	-22.2%	-2.8%	6.4%	-9.0%
O=[N+]([O-])c1ccc(O)c(/C=N/NC2=NS(=O)(=O)c3ccccc32)c1	1.4	10.0	2.62µM*	?	5.2%[5.75 µM]	nt
COc1ccc(NC(=O)[C@@H](NS(=O)(=O)c2cccc(Cl)c2)C(C)C)cc1S(=O)(=O)N1CCOCC1	nt	nt	nt	1.1%	nt	nt
CC1=C(C(=O)Nc2cccc(C(=O)NC3CCCCC3C)c2)SCCO1 (stereo not given)	-5.3	-8.2	-11.5%	21.1%	9.28µM*	-6.2%
COc1ccc(/C=N/NC(=O)c2cccc([N+](=O)[O-])c2)cc1OS(=O)(=O)c1ccc(C)cc1	39.8	4.4	?	3.0%	-30.3%	-9.1%
Cc1ccc2c(CC(=O)Nc3sccc3C(N)=O)coc2c1	81.5*	40.8*	141.5%	-16.6%	10.8%	-50.1%
CCOC(=O)C1CCN(C(=O)C2CCN(S(=O)(=O)c3cc(Cl)ccc3Cl)CC2)CC1	-3.7	-3.1	?	4.0%	16.5%	7.2%
O=C(Nc1ccccc1)c1ccc(S(=O)(=O)N2CCCCC2)cc1	19.1*	10.6*	?	15.6%	?	-30.4%
COc1cnc(-c2ccccn2)nc1Sc1cccc(Cl)c1	-3.5	1.3	?	0.4%	1.47µM*	-3.9%
O=[N+]([O-])c1cccc(S(=O)(=O)c2cccc([N+](=O)[O-])c2)c1	-3.9	-3.9	-9.1%	-0.1%	?	4.2%
COc1ccc2[nH]c3c(N4CCC(O)(c5cccc(C(F)(F)F)c5)CC4)ncnc3c2c1	-3.5	-3.4	14.7µM*	-4.7%	2.33µM*	10.0%
CC1=NN(C(N)=S)C(=O)C1N=Nc1ccccc1Cl (stereo not given)	nt	18.3*	?	-7.5%	283.1%	-134.1%
O=[N+]([O-])c1ccc(-n2nnnc2CN2CCCCC2)cc1	-11.5	-0.2	10.4%	1.4%	-1.9%	-2.6%
COc1ccc(OC)c(C(=O)/C=C/c2cccnc2)c1	-5.0	-5.6	?	-38.6%	7.38µM*	-12.2%
O=C1C(Cl)=C(Nc2ccccc2O)C(=O)N1CCc1ccccc1	12.0	30.2*	11.3%	-76.4%	-11.2%	-9.3%
COc1ccc(-n2cc(-c3ccc(OC(F)F)cc3)[n+]3c2CCCCC3)cc1	-2.9	1.1	1.65µM*	1.1%	?	nt
COc1ccccc1NC1=C(Cl)C(=O)N(c2ccccc2)C1=O	0.6	18.7	21.5%	-17.1%	-17.0%	-3.0%
CCOC(=O)N1CCN(C(=O)c2cc(COc3c(F)cccc3F)on2)CC1	129.2*	73.7*	23.4%	2.3%	?	-34.4%
CNC(=S)N1N=C(c2ccc(OC)cc2)CC1c1ccc(Cl)cc1Cl (stereo not given)	16.1	-1.2	11.7µM*	-1.0%	5.86µM*	12.5%
COC(=O)[C@H](CCSC)NC(=O)Cn1cnc2c(SC)nc(N)nc21	nt	nt	nt	-1.7%	nt	nt
CC(c1ccco1)N(C(=O)c1ccccc1F)c1ccccn1 (stereo not given)	20.9	9.0	0.0%	-0.9%	16.2%	1.5%
CC(=O)c1c(O)cc(O)c(C(C)=O)c1O	-4.7	-5.4	10.4µM*	-9.1%	-10.8%	-100.6%
CN(c1ccc(C(=O)NCCc2ccccc2)cc1)S(C)(=O)=O	68.3*	20.9*	nt	-3.2%	175.6%	4.2%
COc1ccc(S(=O)(=O)c2ccc(OC)cc2)cc1	-6.2	-1.1	9.0%	1.7%	nt	-17.0%
SMILES	Shiga inhibitor	Cycloheximide cs	Pf growth 48h	SARS PLP yeast	Pf growth 96h	NS1 inh
COc1cccc(NC(=O)COc2ccccc2)c1	nt	27.9*	75.1%	-3.6%	-8.1%	-14.2%
N/C(Cc1ccc(Cl)cc1Cl)=N\OC(=O)Cc1cccs1	51.5*	36.4*	24.7%	-58.8%	-3.4%	-20.2%
CCOC(CNC(=O)c1cccn2c(=O)c3cc(Cl)ccc3nc12)OCC	3.8	-3.9	nt	1.8%	?	18.7%
COc1cc(/C=N/Nc2ncnc3sc4c(c23)CCC4)ccc1O	12.2	8.3	?	-9.9%	?	8.7%
O=c1c2c(nc3cc(-c4ccc(F)cc4)[nH]n13)CCC2	99.6*	100.7*	-4.3%	3.0%	?	-11.1%
CCN(C(=O)c1coc(=O)c(Br)c1)c1ccc2c(c1)OCO2	85.9*	27.2*	?	-6.0%	?	23.0%
c1ccc(C2[C@H]3CN(Cc4cccnc4)[C@H](c4ccccc4)C34CC2(c2cccnc2)C4)cc1 (stereo not given in full)	-7.4	-5.3	2.33µM*	-12.3%	2.94µM*	-41.5%
COc1ccccc1CC(=O)c1ccc(OCc2ccccc2)cc1	nt	nt	10.9%	4.1%	7.1%	nt
CN(C(=O)c1ccccc1C(=O)OCC(=O)c1ccccc1)c1ccccc1	nt	nt	?	4.5%	11.7µM*	nt
Cc1ccc(S(=O)(=O)N(CC(=O)N2CCC(C)CC2)c2ccccc2)cc1	40.9	3.1	11.7µM*	-1.2%	29.0%	6.9%
CC(C)Oc1ccc(C(=O)OCC(=O)NC(=O)NC2CCCC2)cc1	nt	nt	-28.0%	8.0%	-22.9%	nt
COc1cccc(NC(=O)CN2CCc3ccccc3C2)c1	24.0	17.3*	-5.2%	-14.1%	-12.4%	-19.5%
O=C(/C=C/c1ccccc1F)c1ccoc1	122.8*	25.6*	10.3%	-3.5%	36.6%	-38.7%
COc1cccc(CNS(=O)(=O)c2cc3c(cc2Cl)NC(=O)CO3)c1	-6.1	-2.3	9.2%	-3.3%	5.6%	4.8%
COc1ccc(S(=O)(=O)N2CCN(C(=O)c3ccccn3)CC2)cc1	nt	nt	0.0%	-1.0%	-1.4%	nt
O=C1CCC(C(=O)OCc2nnc(-c3ccccc3)o2)=NN1	nt	nt	60.3%	-3.7%	28.6%	nt
C/C(=N/OCO/N=C(\C)c1ccccc1F)c1ccccc1F	12.2	-2.0	-5.1%	-11.4%	1.65µM*	-0.5%
O=C(c1ccc(Br)o1)N1N=C(c2ccc(Cl)cc2)CC1c1ccco1 (stereo not given)	31.4	25.4	?	-3.6%	9.28µM*	0.3%
CC(C)CC(CSc1ccc(Br)cc1)N1CCN(C)CCC1=O (stereo not given)	90.0*	40.3	nt	nt	nt	nt
O=C(NCC1CCCO1)C(c1ccc(F)cc1)N(CC1CCCO1)C(=O)c1ccc(-c2ccccc2)[nH]1 (stereo not given)	-2.5	-1.6	2.08µM*	1.0%	26.4%	-8.1%
O=C(CNS(=O)(=O)c1ccc(Br)s1)Nc1ccc2c(c1)OCCO2	39.4	31.6*	?	2.5%	13.1µM*	-13.4%
